Measurements reported in PubChem BioAssay AID1159580 (chemical genetic matrix, 2015).
Out of some 5,500 compounds screened, about 2,000 (36%) were called active. Roughly 18% stayed inconclusive and do not appear here. Rule as the data show it: active = normalized growth mostly below about 0.91 (no sharp cut-off); inconclusive = no clear call, values can overlap the other calls; inactive = mostly above about 0.92. The list shows a part of the results.

Assay: chemical genetic growth profiling, strain panel (AID 1159580);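 also: tested at 20 µM; growth read once vehicle control cultures reached saturation at 30 °C; 1 = growth at the plate median or of vehicle wells; lower values mean less growth of the strain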
Conditions: S. cerevisiae deletion strains, growth OD

Measured: normalized growth

COC(=O)[C@H](NC(=O)c1cc(-c2ccccc2)nc2ccccc12)c1ccccc1
inactive: locus YAL013W, strain DEP1, active compounds read low 1.02 | locus YAL040C, strain CLN3, active compounds read low 1.01 | locus YCL061C, strain MRC1 (second series), active compounds read low 0.998 | locus YDR363W, strain ESC2, active compounds read low 0.989 | locus YER002W, strain NOP16, active compounds read low 1.01 | locus YGR078C, strain PAC10, active compounds read low 0.984 | locus YJR075W, strain HOC1, active compounds read low 1 | locus YNL128W, strain TEP1, active compounds read low 0.996 | locus YNL153C, strain GIM3, active compounds read low 1 | locus YNL175C, strain NOP13, active compounds read low 1.01 | locus YNL197C, strain WHI3, active compounds read low 0.989 | locus YNL224C, strain SQS1, active compounds read low 1.02 | locus YNL322C, strain KRE1, active compounds read low 0.999 | locus YOR083W, strain WHI5 (second series), active compounds read low 1.06 | locus YPL055C, strain LGE1, active compounds read low 0.99 | locus YPL241C, strain CIN2, active compounds read low 0.999

NNC(=O)c1oc2nc(-c3ccccc3)cc(-c3ccccc3)c2c1N
active: locus YLR113W, strain HOG1, active compounds read low 0.813
inactive: locus YAR019C, strain CDC15, active compounds read low 0.972 | locus YBL105C, strain PKC1, active compounds read low 0.986 | locus YBR135W, strain CKS1, active compounds read low 0.984 | locus YBR136W, strain MEC1, active compounds read low 0.985 | locus YBR160W, strain CDC28, active compounds read low 0.987 | locus YDL017W, strain CDC7, active compounds read low 0.985 | locus YDL028C, strain MPS1, active compounds read low 0.983 | locus YDL101C, strain DUN1, active compounds read low 0.981 | locus YDL108W, strain KIN28, active compounds read low 0.978 | locus YDL132W, strain cdc53, active compounds read low 0.971 | locus YDL214C, strain PRR2, active compounds read low 0.921 | locus YDR052C, strain DBF4, active compounds read low 0.997 | locus YDR054C, strain cdc34, active compounds read low 0.962 | locus YDR226W, strain ADK1, active compounds read low 0.985 | locus YDR477W, strain SNF1, active compounds read low 0.934 | locus YER123W, strain YCK3, active compounds read low 0.913 | locus YER133W, strain GLC7, active compounds read low 0.93 | locus YFL009W, strain cdc4, active compounds read low 0.983 | locus YFL029C, strain CAK1, active compounds read low 0.965 | locus YFR003C, strain YPI1, active compounds read low 0.984 | locus YFR019W, strain FAB1, active compounds read low 0.924 | locus YFR028C, strain CDC14, active compounds read low 0.976 | locus YGR040W, strain KSS1, active compounds read low 0.93 | locus YGR052W, strain FMP48, active compounds read low 0.952 | locus YGR092W, strain DBF2, active compounds read low 0.943 | locus YHR030C, strain SLT2, active compounds read low 0.979 | locus YHR079C, strain IRE1, active compounds read low 1.01 | locus YHR082C, strain KSP1, active compounds read low 0.998 | locus YHR205W, strain SCH9, active compounds read low 0.914 | locus YIL147C, strain SLN1, active compounds read low 0.984 | locus YJL095W, strain BCK1, active compounds read low 0.891 | locus YJL128C, strain PBS2, active compounds read low 0.95 | locus YJL157C, strain FAR1, active compounds read low 0.924 | locus YJR016C, strain ILV3, active compounds read low 0.98 | locus YJR066W, strain TOR1 (second series), active compounds read low 0.887 | locus YJR066W, strain TOR1, active compounds read low 0.983 | locus YKL048C, strain ELM1, active compounds read low 0.956 | locus YKL067W, strain YNK1, active compounds read low 0.948 | locus YKL101W, strain HSL1, active compounds read low 0.937 | locus YKL193C, strain SDS22, active compounds read low 0.977 | locus YKL203C, strain TOR2, active compounds read low 0.989 | locus YLR133W, strain CKI1, active compounds read low 0.942 | locus YLR403W, strain SFP1, active compounds read low 0.924 | locus YML070W, strain DAK1, active compounds read low 0.899 | locus YMR001C, strain CDC5, active compounds read low 0.988 | locus YMR205C, strain PFK2 (second series), active compounds read low 0.953 | locus YMR277W, strain FCP1, active compounds read low 0.983 | locus YNL006W, strain LST8, active compounds read low 0.978 | locus YNL020C, strain ARK1, active compounds read low 0.935 | locus YNL161W, strain CBK1, active compounds read low 0.989 | locus YNL183C, strain NPR1, active compounds read low 0.946 | locus YNL207W, strain RIO2, active compounds read low 0.965 | locus YNL222W, strain SSU72, active compounds read low 0.981 | locus YNL307C, strain MCK1 (second series), active compounds read low 0.895 | locus YOL078W, strain AVO1, active compounds read low 0.954 | locus YOL136C, strain PFK27, active compounds read low 0.844 | locus YOR061W, strain CKA2, active compounds read low 0.958 | locus YOR119C, strain RIO1, active compounds read low 0.996 | locus YOR231W, strain MKK1, active compounds read low 0.884 | locus YOR329C, strain SCD5, active compounds read low 0.985 | locus YPL031C, strain PHO85, active compounds read low 0.907 | locus YPL153C, strain RAD53, active compounds read low 0.953 | locus YPL204W, strain HRR25, active compounds read low 0.907 | locus YPL209C, strain IPL1, active compounds read low 0.982 | locus YPL256C, strain CLN2, active compounds read low 0.939 | locus YPR025C, strain CCL1, active compounds read low 0.984 | locus YPR106W, strain ISR1, active compounds read low 0.977 | locus YPR111W, strain DBF20, active compounds read low 0.961 | strain NNK1, active compounds read low 0.97 | strain TSCII, active compounds read low 0.98
